Compound activity: PubChem BioAssay, several laboratories
EphB4 ephrin blk: antagonists of human EphB4-ephrin-B2 interaction; inhibition, % at 7 µM; P54760; AID 720; EphB4 LBD / TNYL-RAW-Alexa532 peptide, fluorescence polarization; 97,000 tested, 0.15% active;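 active = inhibition above the screen-wide mean inhibition plus 3 SD, cut at about 15% in these data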;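 also: 0% = DMSO wells and 100% = excess unlabeled TNYL-RAW peptide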
Target sequence (P54760 whole entry, looked up, the tested form may be a part): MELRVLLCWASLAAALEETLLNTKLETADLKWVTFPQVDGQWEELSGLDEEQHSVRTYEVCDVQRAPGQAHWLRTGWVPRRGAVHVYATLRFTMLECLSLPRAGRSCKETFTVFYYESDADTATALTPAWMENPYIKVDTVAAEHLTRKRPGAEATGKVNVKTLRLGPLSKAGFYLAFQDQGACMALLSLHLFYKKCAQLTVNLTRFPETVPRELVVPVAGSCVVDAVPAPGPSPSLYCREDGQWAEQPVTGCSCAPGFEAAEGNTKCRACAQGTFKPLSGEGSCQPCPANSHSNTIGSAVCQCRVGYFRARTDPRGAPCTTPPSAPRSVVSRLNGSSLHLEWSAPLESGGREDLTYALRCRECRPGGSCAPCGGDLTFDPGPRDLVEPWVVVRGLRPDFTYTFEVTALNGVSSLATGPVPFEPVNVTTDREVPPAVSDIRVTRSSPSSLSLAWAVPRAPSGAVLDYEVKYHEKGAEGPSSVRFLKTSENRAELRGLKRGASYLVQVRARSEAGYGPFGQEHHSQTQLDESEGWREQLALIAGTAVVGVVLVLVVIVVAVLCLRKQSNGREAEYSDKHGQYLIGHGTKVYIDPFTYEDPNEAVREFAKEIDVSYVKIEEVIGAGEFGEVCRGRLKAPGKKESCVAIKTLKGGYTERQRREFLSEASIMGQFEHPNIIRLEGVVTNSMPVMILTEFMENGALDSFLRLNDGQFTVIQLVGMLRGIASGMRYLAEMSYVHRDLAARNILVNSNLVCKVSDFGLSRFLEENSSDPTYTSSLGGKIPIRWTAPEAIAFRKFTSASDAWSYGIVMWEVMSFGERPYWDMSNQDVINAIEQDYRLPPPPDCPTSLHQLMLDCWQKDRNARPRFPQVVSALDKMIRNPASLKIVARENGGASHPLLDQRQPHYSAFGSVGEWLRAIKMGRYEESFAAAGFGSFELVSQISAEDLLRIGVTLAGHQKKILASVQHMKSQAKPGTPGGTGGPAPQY
IL1B NFkB inh: blocks IL-1B driven NFkB nuclear translocation in HUVEC cells; HUVEC IL-1B NFkB p65 nuclear translocation imaging; inhibition, % at 2 µM; 94,000 tested, 0.43% active;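 active = inhibition above about 30% together with a positive call from visual inspection of the well image, limit read from the data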;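 also: nuclear over cytoplasmic p65 intensity ratio measured by imaging; 0% = IL-1B stimulated DMSO wells and 100% = unstimulated DMSO wells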
Candida biofilm: kills Candida albicans biofilms; inhibition, % at 6 µM; 85,000 tested, 0.14% active; C. albicans biofilm + clotrimazole, Alamar Blue;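 active = inhibition above 20%; inactive = inhibition below 20%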;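 also: preformed 24 hr biofilms exposed to compound for 48 hr; 0% = biofilm without compound and 100% = blank killed by clotrimazole plus chlorhexidine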
HUVEC tox IL1B: toxic to HUVEC cells under IL-1B stimulation | 94,000 tested, 0.41% active | HUVEC cell count loss, Hoechst imaging, IL-1B stimulated | AID 845 | cell count reduction, % at 2 µM;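 active = cell count reduction more than 3 SD above the screen-wide mean, cut at about 70% in these data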;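 also: normalized per plate to untreated control cells as the no-loss baseline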
NFkB transloc pot: enhances IL-1B driven NFkB nuclear translocation | HUVEC IL-1B NFkB p65 nuclear translocation imaging | AID 819 | activation, % at 2 µM | 94,000 tested, 0.3% active;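 active = activation above 40%, about the mean plus 3 SD, also judged a hit on visual image review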;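 also: percent activation is computed from the nuclear over cytoplasmic p65 intensity ratio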
* = called active by the depositor; . = no result given. Compounds with a hit are over-represented: about 1.1% of the library has one in this group of screens.

SMILES	EphB4 ephrin blk	IL1B NFkB inh	Candida biofilm	HUVEC tox IL1B	NFkB transloc pot
CN1C(=O)CC(N2CCN(c3ccccc3)CC2)C1=O (stereo not given)	-5	-7	12	-15	7
O=C(NCc1ccccn1)NC12CC3CC(CC(C3)C1)C2	-3	95*	9	89*	-95
CC(=O)c1ccc(N2CCN(C(=O)c3ccco3)CC2)c(F)c1	2	1	14	-15	-1
CCOc1ccc(N2CC(C(=O)OCC(=O)NCc3ccccc3)CC2=O)cc1 (stereo not given)	0	6	.	-37	-6
O=C1CS/C(=C\[N+](=O)[O-])N1c1ccccc1	3	-8	.	5	8
CCCN1C(=O)C2C(C(=O)Nc3cccc(OC)c3)C3C=CC2(O3)C1C(=O)NC1CCCCC1 (stereo not given)	2	-7	8	24	7
COc1ccc(-n2c(=O)c3c4c(sc3n3cnnc23)CC(C)CC4)cc1 (stereo not given)	25*	-8	-1	-22	8
Cc1cccc2sc(NC(=O)CSCc3ccccc3)nc12	8	-19	50*	-19	14
[O-][n+]1c2c(c3c4non(O)c4ccc31)CCCC2	-3	23	7	88*	-23
O=C(Cn1c(-c2cncs2)nc2ccccc21)NCc1ccccc1	5	2	-1	90*	-2
O=C(Nc1nnc(C2CCCCC2)s1)c1cccs1	8	9	-1	18	-9
Cc1cc(C(=O)O)c(=O)[nH]c1C	-6	0	0	29	0
CC1=NN(c2ccccc2)C(=O)C1(C)C	0	50*	7	-1	-50
COC(=O)c1c[nH]n2c(=O)cc(C)nc12	7	47*	2	5	-47
CCOC(=O)c1cccc(Nc2nc(C)cc(C)n2)c1	-3	-2	-3	83*	2
Cn1ncc([N+](=O)[O-])c1C(=O)N1CCOCC1	2	.	.	.	.
CC(=O)c1ccc(-n2nnnc2SCC(=O)N2CCc3ccccc3C2)cc1	18*	9	7	32	-9
CCOC(=O)c1cn2c3c(c(F)c(F)c(F)c3c1=O)SC(N1CCCC1)=N2	.	.	6	.	.
O=C(NCCN=C1NS(=O)(=O)c2ccccc21)c1ccncc1	0	-8	4	-15	8
O=c1oc2ccccc2cc1NCc1ccccc1O	2	-12	22*	1	12
CCOc1ccc(NC(=O)C(C)Oc2ccccc2C(=O)Nc2ccc(C)c(Cl)c2)cc1 (stereo not given)	17*	5	.	40	-5
COc1ccc(-n2nc3c(c2NC(=O)C2CCCC2)CS(=O)C3)cc1 (stereo not given)	0	-4	10	2	4
CCC1Oc2ccc(C)cc2N(CC(=O)NCC2COc3ccccc3O2)C1=O (stereo not given)	-1	10	11	-8	-10
O=C(COC(=O)C1(c2ccc(F)cc2)CCCC1)NC1CC1	1	8	.	1	-8
Cc1nc2c3c(-c4ccccc4)nc(N4CCOCC4)nc3nn2c(C)c1CCC(=O)O	.	.	3	.	.
SMILES	EphB4 ephrin blk	IL1B NFkB inh	Candida biofilm	HUVEC tox IL1B	NFkB transloc pot
Cc1ccc(-c2csc(N(C)C(=O)c3c(C)nn(-c4ccccc4)c3Cl)n2)cc1	6	.	.	.	.
CCc1ccc(N2CC(C(=O)OCC(=O)NC3CCS(=O)(=O)C3)CC2=O)cc1 (stereo not given)	2	24	-3	92*	-24
O=C(c1ccc(NC2=NC3CS(=O)(=O)CC3S2)cc1)N1CCN(Cc2ccccc2)CC1 (stereo not given)	8	-20	5	5	20
O=C(NC(Cc1ccccc1)c1nc2ccccc2[nH]1)C1CC(=O)N(c2ccc3c(c2)OCCO3)C1 (stereo not given)	15*	-4	0	-16	4
CN(CCOC(=O)c1ccco1)Cc1ccccc1	-3	-1	70*	-21	1
COCCCNC(=O)Cn1nnc(-c2ccc(NC(=O)c3ccccc3F)cc2)n1	2	43*	3	-13	-43
Cc1cc(N2CCN(C)CC2)nc2ccc(NC(=O)c3cccnc3Cl)cc12	-3	4	61*	-3	-4
COc1cccc(NC(=O)CSc2nc3ccccc3cc2Cc2ccccc2)c1	8	4	.	9	-4
CC(=O)c1c(C)[nH]c(C(=O)N2CCc3ccccc32)c1C	-1	2	-3	-37	-2
O=C(Nc1ccc(-c2nc3ccc(NC(=O)c4cccs4)cc3[nH]2)cc1)c1cccs1	2	-17	1	4	17
CC(C)Cn1c(N)c(C(=O)CSc2nnnn2-c2ccc(Cl)cc2)c(=O)n(C)c1=O	.	.	4	.	.
CCCOc1cccc(C2C(C(=O)c3ccco3)=C(O)C(=O)N2CCN(CC)CC)c1 (stereo not given)	-6	-49	11	-26	49*
COC(=O)c1cn(C(=O)c2cccs2)c2ccccc12	-3	10	-1	95*	-10
COc1ccc(CCNC(=O)CSc2nc(C)nc3c2c(=O)n(C)c(=O)n3C)cc1OC	.	.	0	.	.
CC(C)[C@@H](C(=O)OCC(=O)Nc1ccc2c(c1)OCO2)N1C(=O)c2ccccc2C1=O	-1	-10	.	7	10
O=C1c2ccccc2S(=O)(=O)N1Cc1nnc(-c2ccccc2Br)o1	7	-1	3	-11	1
CC(C)(C)OC(=O)N[C@@H](Cc1ccccc1)c1nnc(S(=O)(=O)Cc2ccccc2)o1	-1	38*	.	-113	-38
Cn1cnc2c(N3CCCCC3)nccc21	-8	-4	5	93*	4
Cc1nc(-c2ccccc2)sc1C(=O)CSc1ccccc1	4	4	.	-16	-4
CC(C)C(=O)c1cc2c(cc1NC(=O)c1cccs1)OCCO2	5	32*	5	-8	-32
Clc1ccc(-n2ncc3c(NCC4CCCO4)ncnc32)cc1 (stereo not given)	.	.	23*	.	.
O=C(Nc1cccnc1)c1c(F)c(F)c(F)c(F)c1F	2	8	23*	-16	-8
CC(C)c1ccc(Nc2cnn(C34CC5CC(CC(CC(=O)O)(C5)C3)C4)c(=O)c2Cl)cc1	6	6	-2	7	-6
CCOC(=O)N1CCC(n2c(SCC(=O)N3CCC(C)CC3)nc3ccccc3c2=O)CC1	5	-8	24*	-7	8
Cc1ccc(C)c(Cn2nnc3c(=O)[nH]c(C4CCCN(C(=O)CC(C)C)C4)nc32)c1 (stereo not given)	3	-8	3	7	8
SMILES	EphB4 ephrin blk	IL1B NFkB inh	Candida biofilm	HUVEC tox IL1B	NFkB transloc pot
Cc1ccc(-c2c(C(=O)N3CCOCC3)oc(=O)c3ccccc23)cc1	-1	-6	27*	-25	6
CCCCc1nc(NCC2CCCO2)c(C#N)c2c1COC(C)(C)C2 (stereo not given)	2	12	.	84*	-11
COC(=O)[C@H](C)NC(=O)NC1CCN(Cc2ccccc2)CC1	-3	-1	2	83*	1
O=C(CCn1c(=O)c2ccccc2n(CC(=O)NC2CCCC2)c1=O)NCCc1ccc(Cl)cc1	0	11	6	1	-11
CCCC(C)C(=O)NCc1ccccc1OC (stereo not given)	-6	-123	4	0	123*
Cc1cc(C)nc(SCC(=O)O)n1	.	.	0	.	.
CC(NC(=O)COC(=O)CCNC(=O)c1ccco1)C12CC3CC(CC(C3)C1)C2 (stereo not given)	-1	-63	-3	-44	63*
COC(=O)c1ccc(CSc2nnc(-c3ccncc3)n2Cc2ccccc2)o1	2	2	8	13	-2
